TRPV1 potentiator: human TRPV1 potentiation; TRPV1-expressing cells, Fluo-8 calcium influx, capsaicin EC20 potentiation; potentiation, % at 8.33 µM; 0.02% of 320,000 active; in the data active = potentiation above about 80%; inconclusive = between about 30% and that limit; also: 0% is about no effect
Target sequence (Q8NER1 whole entry, looked up): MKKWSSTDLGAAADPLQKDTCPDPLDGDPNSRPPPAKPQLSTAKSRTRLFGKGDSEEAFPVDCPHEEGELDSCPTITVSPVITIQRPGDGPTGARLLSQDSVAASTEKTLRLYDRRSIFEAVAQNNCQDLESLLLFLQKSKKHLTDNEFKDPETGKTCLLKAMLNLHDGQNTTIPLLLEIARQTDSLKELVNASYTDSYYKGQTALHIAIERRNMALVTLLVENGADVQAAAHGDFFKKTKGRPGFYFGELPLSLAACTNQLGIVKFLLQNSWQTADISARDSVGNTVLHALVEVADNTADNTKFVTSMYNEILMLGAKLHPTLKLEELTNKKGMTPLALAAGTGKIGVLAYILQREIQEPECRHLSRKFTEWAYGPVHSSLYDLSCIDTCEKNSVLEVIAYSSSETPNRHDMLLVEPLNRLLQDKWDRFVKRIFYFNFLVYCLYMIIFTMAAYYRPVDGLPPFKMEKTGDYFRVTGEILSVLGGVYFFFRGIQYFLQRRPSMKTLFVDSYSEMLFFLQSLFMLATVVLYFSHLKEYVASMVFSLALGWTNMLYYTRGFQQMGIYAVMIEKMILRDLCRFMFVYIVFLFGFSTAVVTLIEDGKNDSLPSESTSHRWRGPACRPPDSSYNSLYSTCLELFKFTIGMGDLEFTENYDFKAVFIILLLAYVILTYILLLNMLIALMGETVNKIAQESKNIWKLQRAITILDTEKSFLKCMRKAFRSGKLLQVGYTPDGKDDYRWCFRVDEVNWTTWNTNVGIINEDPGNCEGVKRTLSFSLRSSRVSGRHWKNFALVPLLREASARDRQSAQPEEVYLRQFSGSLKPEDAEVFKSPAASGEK
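TRPV1-expressing cells were cultured overnight at 35.5C and loaded with Fluo-8 calcium dye for 40 to 90 min at room temperature. After a 10 s baseline, compound was added and calcium influx was read kinetically for 3 min (ex 480/em 520 nm).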
TRPV1 ag: human TRPV1 agonism; AID 540275; TRPV1-expressing cells, Fluo-8 calcium influx, agonist mode; activation, % at 8.33 µM; Q8NER1; 0.19% of 320,000 active; in the data active = activation above about 80%; inconclusive = between about 30% and that limit; also: 0% is about no effect
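Fluo-8 calcium influx in TRPV1-expressing cells, kinetic read (ex 480/em 520 nm). Compound added and read 3 min for agonist activity, followed by capsaicin at EC20 final and 2 min further read for enhancement.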
p53 reactivation: re-activators of mutant p53; H1299 p53-A138V BP100-luciferase reporter, luminescence, 24 h; Potency, µM (highest dose often 92.2 µM), for inactives: at the top dose activity change, positive = activation, actives largely listed as activators; 0.063% of 320,000 active; active = well fitted activation curve with a large enough effect; inconclusive = small, poorly fitted or top-dose-only effect; inactive = no such curve, though single readings can be large or run the other way; also: potency is read from the fitted curve at half-maximal effect; % of control where 0% means no effect; nearly all actives have a fitted effect of over 45% in size
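p53-null H1299 cells stably carrying temperature-sensitive p53-A138V and a BP100-luciferase reporter were pinned with compounds (4-point, 1:5 series) and held 24 hrs at 37 deg C. Luminescence was read 10 min after detection reagent.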
ClpP mod: qHTS Assay for Activators of ClpP; 1.9% of 340,000 active; purified B. subtilis ClpP, FRET peptide cleavage, 20 min; Potency, µM (series often up to 57.5 µM), without a hit: at the highest dose activity change, negative = active; active = well fitted falling curve with a large enough effect; inconclusive = small, poorly fitted or top-dose-only effect; inactive = no such curve, though single readings can be large or run the other way; also: potency is read from the fitted curve at half-maximal effect; the source files actives as falling curves though it sought activators and does not explain the sign; nearly all actives have a fitted effect of over 65% in size
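Buffer: 100 mM Tris/HCl pH8, 100 mM KCl, 0.05% low protease BSA, 2.5% glycerol, 0.01% Tween-20. ClpP 10 microg/mL final; 20 min RT; delta FRET normalized to ADEP and DMSO controls.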
hERG WT inh: inhibitors of human wildtype KCNH2 potassium channel; Q12809; U2OS, BacMam KCNH2, thallium flux FluxOr; stronger effect = lower value; activity change, % at 1.84 µM; 0.37% of 340,000 active;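 active = maximum activity change below -70%; inconclusive = maximum activity change between -70% and -50%; inactive = maximum activity change above -50%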; also: % is scaled to controls: 0 for no effect and ±100 for the full control effect
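U2OS cells transduced with wild-type KCNH2 virus are loaded with FluxOr dye for 45 min, and thallium flux is measured in kinetic reads before and after stimulation buffer. Rate constants are normalized to DMSO controls.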
KCNH2 3.1 block: inhibitors of human KCNH2 3.1 potassium channel isoform; U2OS KCNH2 3.1, thallium flux FluxOr; stronger effect = lower value; activity change, % (tested at about 1.8 µM); 0.95% of 340,000 active; AID 720553;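 active = maximum activity change below -70%; inconclusive = maximum activity change from -70% to -50%; inactive = maximum activity change above -50%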;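 also: thallium influx rate constant from kinetic fluorescence after stimulation buffer; % is scaled to controls: 0 for no effect and ±100 for the full control effect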
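Channel expression came from 3.1 mutant virus (1.77 x 10^8 /mL) applied to suspended U2OS cells for 4 h. Flux was tracked with FluxOr dye plus Red40 quencher, and kinetic rate constants normalized to controls.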
The depositor's hits bear a star; u = inconclusive; x = no result given; ! = not active in a repeat. An excerpt weighted towards active compounds, which were near 2.6% of everything screened.

SMILES	TRPV1 potentiator	TRPV1 ag	p53 reactivation	ClpP mod	hERG WT inh	KCNH2 3.1 block
COc1cc(/C=C/c2nc3ccccc3nc2/C=C/c2cc(OC)c(OC)c(OC)c2)cc(OC)c1OC	x	x	x	-0.8%	x	x
COc1ccc(COCC(O)CN2CCc3ccccc3C2)cc1OC (stereo not drawn)	-5.7	5.0	-1.8%	28.2µM*	6.7	-2.8
COc1ccccc1-c1nn2c(-c3ccc(C(C)(C)C)cc3)nnc2s1	1.1	-2.0	0.4%	x	x	x
N=c1c(C(=O)NCc2ccc(F)cc2)cc2c(=O)n3ccccc3nc2n1CC1CCCO1 (stereo not drawn)	-21.4	u	-7.3%	-8.2%	-122.3*	-86.0*
Cc1ccc(-c2cc(C(=O)NCc3ccccn3)c3ccccc3n2)cc1C	-4.3	19.4	u	31.6µM*	-5.1	-22.6
Cc1ccc(-n2nc(CO)c(C(=O)NCc3cccs3)n2)cc1C	x	x	x	28.2µM*	x	x
CCOC(=O)c1c(NC(=O)C2COc3ccccc3O2)sc2c1CCN(Cc1ccccc1)C2 (stereo not drawn)	-15.1	u	29.5%	25.1µM*	-20.1	u
Cc1ccc(N=C/C(C(=O)C(F)(F)F)=C(\O)c2ccco2)cc1Cl	0.8	28.2	u	15.8µM*	28.0	-9.7
Clc1ccc(-c2csc3ncnc(Sc4nnnn4-c4ccccc4)c23)cc1	x	x	x	-13.5%	x	x
CC1(C(=O)Nc2cccc(-n3cnnn3)c2)Cc2ccccc2C(=O)O1 (stereo not drawn)	x	x	-10.8%	35.5µM*	-1.3	x
COc1cc2c(c(OC)c1OC)-c1c(cc(OC)c(OC)c1OC)C[C@H](C)[C@H](C)C2	-29.0	u	-3.9%	-1.3%	-74.0*	-174.1*
CCC(Sc1nc2cc3c(cc2c(=O)n1Cc1ccco1)OCO3)C(=O)Nc1cccc(OC)c1 (stereo not drawn)	-5.9	u	0.7%	3.4%	u	-87.5*
Cc1cc(-c2ccccc2)[nH]c(=O)c1S(=O)(=O)c1ccc(Cl)cc1	x	x	0.6%	u	-2.5	2.7
CCOc1ccc(NC(=O)C2CC(=O)NC(=Nc3ccc(Cl)c(Cl)c3)S2)cc1 (stereo not drawn)	x	x	x	1.6%	x	x
N#Cc1nc(-c2ccc(OCc3ccc(Cl)cc3)cc2)oc1N1CCCC1	x	x	x	-0.4%	x	x
CNC(=O)c1ccc2nc(-c3ccco3)c(-c3ccco3)nc2c1	x	x	x	-15.7%	x	x
COCCn1cc(C(=O)NCc2cccs2)c2c3ccccc3n(C)c2c1=O	0.9	7.5	13.8%	20µM*	-23.9	-16.4
COc1cc(C(=O)NCCCNc2nc3cc(C)cc(C)c3cc2C#N)cc(OC)c1OC	-0.1	12.6	-2.6%	25.1µM*	-8.6	16.1
COc1ccc(CCNC(=O)c2ccc(CSc3ccc(Cl)cc3)o2)cc1OC	x	x	x	0.1%	x	x
O=C(COC(=O)CNC(=O)c1ccccc1)NC12CC3CC(CC(C3)C1)C2	x	x	x	-1.0%	-80.9*	-5.2
CC(C)CN(C)c1ccc(/C=C2\C=Cc3ccccc32)cc1	x	x	x	-0.1%	x	x
COc1cccc(CNC(=O)C2CCCN(c3nn4cc(-c5ccc(C)cc5)nc4s3)C2)c1 (stereo not drawn)	x	x	x	-3.8%	x	x
Cc1ccc(C2C3=C(CC(C)(C)CC3=O)Nc3onc(C)c32)cc1 (stereo not drawn)	-1.9	25.9	-2.9%	31.6µM*	-4.2	-2.5
Cc1ccccc1C(=O)NN1C(=O)CSC1=S	10.5	3.0	6.9%	-4.4%	2.4	4.6
CN1C(=O)c2cccc3c(Br)ccc(c23)C1=O	x	x	x	0.9%	-9.8	0.7
SMILES	TRPV1 potentiator	TRPV1 ag	p53 reactivation	ClpP mod	hERG WT inh	KCNH2 3.1 block
Cc1ccc(C)c(N2CCN(C(=S)Nc3ccc4nc(N5CCOCC5)cc(C)c4c3)CC2)c1	-45.6	-1.4	7.2%	x	-76.7*	-84.6*
Cc1ccc(NC(=O)Cn2c(=O)n(Cc3ccco3)c(=O)c3oc4ccccc4c32)cc1C	x	x	x	-0.9%	x	x
N#Cc1nc(-c2ccco2)oc1N1CCN(c2cccc(Cl)c2)CC1	-0.9	10.8	1.8%	31.6µM*	-15.3	-5.7
COc1ccc(/C=C/C(=O)Nc2cccc(S(=O)(=O)N3CCOCC3)c2)cc1OC	4.3	-3.5	-3.5%	28.2µM*	1.6	1.1
CC(C)Cc1nc(N2CCN(C(=O)C(C)C)CC2)c(C#N)c2c1CCC2	-0.2	-0.6	7.6%	20µM*	1.3	2.5
FC(F)(F)c1cc(Cl)c2nc(-c3ccccc3)c(Cc3ccccc3)n2c1	x	x	x	-13.2%	x	x
N#CC(C(N)=O)=C1CCCCC1	-8.4	10.5	1.7%	x	0.2	-20.4
Cc1ccccc1OCC(=O)Nc1ccccc1C(=O)OCc1cc(=O)n2nc(C3CC3)sc2n1	x	x	x	-5.6%	x	x
Cc1nc2ccc(C(=O)OC(C)C(=O)c3c(C)[nH]c4ccccc34)cc2nc1C (stereo not drawn)	x	x	x	-1.2%	x	x
COc1ccccc1CNC(=O)C1CCCN(c2nc3ccccc3n3cccc23)C1 (stereo not drawn)	x	x	x	12.6µM*	x	x
O=C(COC(=O)c1cccc(NC(=O)c2ccc(Br)cc2)c1)c1ccc(Cl)cc1	x	x	x	2.0%	x	x
COC(=O)c1cccc(Nc2ncnc3ccc(C)cc23)c1	-12.7	u	0.2%	-8.3%	-4.1	-0.2
Cc1ccc(S(=O)(=O)Nc2cc(-c3ccc(Cl)cc3)nn2C)cc1	10.5	0.7	-1.6%	2.9%	-17.6	-173.8*
Cn1c(-c2ccccc2)c(C(=O)CCl)c2ccccc21	0.8	-5.4	-13.1%	x	-1.0	7.1
Cc1cc(N2CCOCC2)nc2ccc(NC(=S)N3CCN(c4ccccc4)CC3)cc12	-9.9	-2.1	6.5%	-15.3%	0.3	16.9
O=C(Nc1cccc(S(=O)(=O)N2CCCCCC2)c1)c1ccc2c(c1)OCO2	5.5	u	6.9%	-2.0%	-24.4	-83.9*
O=C(Cc1cccs1)Nc1cccc(-c2ccc3nncn3n2)c1	84.6*	2.7	-1.1%	x	-13.3	2.0
CN(C)c1ccc(/C=C/C(=O)c2ccc(O)cc2)cc1	x	x	x	-1.1%	u	-29.6
COc1ccccc1NC(=O)Cn1c(=O)n(Cc2ccco2)c(=O)c2oc3ccccc3c21	x	x	x	31.6µM*	x	x
COc1ccc(CCn2c(=N)c(C(=O)NCc3ccco3)cc3c(=O)n4ccccc4nc32)cc1OC	x	x	x	1.2%	-15.6	-29.6
CCCCC(=O)N1CC(=O)Nc2ccc(F)cc2C1c1ccc(F)cc1 (stereo not drawn)	-21.1	21.7	5.3%	20µM*!	-0.4	0.0
COc1ccc(-c2cn3c4c(sc3n2)CCCC4)cc1	-17.5	80.7*	20.9%	1.1%	-6.0	x

Compound activity (PubChem)
